Drawing on ChEMBL document CHEMBL4513141, “CO-ADD screening of NIH (USA) - Clinical Collection” (2021), this text covers Inhibition for 19 compounds.

In general, Inhibition refers to the change of the read-out against control, counted positive when it falls.

The structures appear in SMILES notation. Measured potencies and affinities stand elsewhere.

For experiment [1], the system named is Staphylococcus aureus. Conditions: Concentration 20 uM; ASSAY_TEST Inhibition of Bacterial Growth; detection method Absorption (OD600); MEDIA CAMHB; plate type 384well; NBS; CORNING #3640; time 18 hr.
Experiment [2] has as its system Escherichia coli. Conditions: Concentration 20 uM; ASSAY_TEST Inhibition of Bacterial Growth; detection method Absorption (OD600); MEDIA CAMHB; plate type 384well; NBS; CORNING #3640; time 18 hr.

On to `CN(CCOc1ccc(CC2SC(=O)NC2=O)cc1)c1ccccn1.O=C(O)/C=C\C(=O)O` (stereo not drawn) [ROSIGLITAZONE MALEATE], for which the Inhibition in experiment [1] came out at 5.02%; in experiment [2], 0.27%.

`Cc1nccn1CC1CCc2c(c3ccccc3n2C)C1=O` (stereo not drawn) [ONDANSETRON]: the Inhibition turned out to be 4.05% in experiment [1] and 7.33% in experiment [2].

Turning to `Cl.c1ccc2c(c1)CCCC2C1=NCCN1` (stereo not drawn) [TETRAHYDROZOLINE HYDROCHLORIDE], the figures for the Inhibition in experiment [1] and in experiment [2] were 17.23% and 7.52%, respectively.

With `COc1ccc(OC)c(C(O)CNC(=O)CN)c1.Cl` (stereo not drawn) [MIDODRINE HYDROCHLORIDE], the Inhibition was determined as 15.42% in experiment [1] and 4.77% in experiment [2].

On to `CCc1nn(CCCN2CCN(c3cccc(Cl)c3)CC2)c(=O)n1CCOc1ccccc1.Cl` [NEFAZODONE HYDROCHLORIDE], for which the Inhibition in experiment [1] is given as 6.52%; in experiment [2], 3.73%.

As for `CC(=O)NS(=O)(=O)c1ccc(N)cc1` [SULFACETAMIDE], the figures for the Inhibition in experiment [1] and in experiment [2] were 13.64% and 1.92%, respectively.

On to `Cc1occc(=O)c1O` [MALTOL], for which the Inhibition is on record as 14.12% in experiment [1] and 4.13% in experiment [2].

Turning to `CS(=O)(=O)O.Cc1c(O)cccc1C(=O)N[C@@H](CSc1ccccc1)[C@H](O)CN1C[C@H]2CCCC[C@H]2C[C@H]1C(=O)NC(C)(C)C` [NELFINAVIR MESYLATE], the Inhibition in experiment [1] was found to be 8.63%; in experiment [2], 1.35%.

On to `CN1CCC(=C2c3ccccc3CCc3sccc32)CC1.O=C(O)/C=C\C(=O)O`, for which the Inhibition in experiment [1] came out at 4.8%; in experiment [2], 2.87%.

For `Cc1cccc(C)c1NC(=O)C1CCCCN1C.Cl` (stereo not drawn) [MEPIVACAINE HYDROCHLORIDE], the figures for the Inhibition in experiment [1] and in experiment [2] were 10.78% and 6.74%, respectively.

As for `C=C(CC)C(=O)c1ccc(OCC(=O)O)c(Cl)c1Cl` [ETHACRYNIC ACID], the Inhibition in experiment [1] was 39.53%; in experiment [2], 0.95%.

Take `CN1CC(=O)N2[C@H](c3ccc4c(c3)OCO4)c3[nH]c4ccccc4c3C[C@@H]2C1=O`: the Inhibition is listed as 6.36% in experiment [1] and 0.57% in experiment [2].

Consider `O=c1c(O[C@@H]2O[C@H](CO)[C@H](O)[C@H](O)[C@H]2O)c(-c2ccc(O)c(O)c2)oc2cc(O)cc(O)c12` [HYPEROSIDE], for which the Inhibition in experiment [1] is 7.34%; in experiment [2] it was 3.89%.

Regarding `CC(=O)[C@H]1CC[C@H]2[C@@H]3C[C@H](C)C4=CC(=O)CC[C@]4(C)[C@H]3[C@@H](O)C[C@]12C` [MEDRYSONE], the Inhibition in experiment [1] was found to be 2.89%; in experiment [2] it was 2.65%.

On to `CCOc1cc(N)c(Cl)cc1C(=O)NCC1CN(Cc2ccc(F)cc2)CCO1.O=C(O)CC(O)(CC(=O)O)C(=O)O` (stereo not drawn) [MOSAPRIDE CITRATE], for which the figures for the Inhibition in experiment [1] and in experiment [2] were 10.04% and 3.47%, respectively.

Take `Nc1nc(N)c2nc(-c3ccccc3)c(N)nc2n1`: the Inhibition is -4.86% in experiment [1] and 10.99% in experiment [2].

As for `Nc1ccn([C@H]2CC[C@@H](CO)O2)c(=O)n1` [ZALCITABINE], the Inhibition is 4.24% in experiment [1] and -9.44% in experiment [2].

Regarding `NS(=O)(=O)c1cc2c(cc1C(F)(F)F)NC(Cc1ccccc1)NS2(=O)=O` (stereo not drawn) [BENDROFLUMETHIAZIDE], the Inhibition in experiment [1] was 4.68%; in experiment [2], -3.75%.

Turning to `CN1CCCCC1CCN1c2ccccc2Sc2ccc([S+](C)[O-])cc21.O=S(=O)(O)c1ccccc1` (stereo not drawn) [MESORIDAZINE BESYLATE], the Inhibition is recorded as -15.92% in experiment [1] and 4.24% in experiment [2].
